Reference: PMC5540273 (PLoS ONE, 2017)

Experiments:
Settings in all cases: concentration: 1 μM, replicates: in singlicate; n = 1
ALK = test system: ALK
AMPK-alpha1 = test system: T1, AMPK-alpha1
T1 construct: gene PRKAA1

AMPK-alpha2 = test system: T2, AMPK-alpha2
T2 construct: gene PRKAA2

ANKK1 = test system: ANKK1
ARK5 = test system: T3, ARK5
T3 construct: gene NUAK1

ASK1 = test system: T4, ASK1
T4 construct: gene MAP3K5

ASK2 = test system: T5, ASK2
T5 construct: gene MAP3K6

AURKA = test system: AURKA
AURKB = test system: AURKB
AURKC = test system: AURKC
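Further: KINOMEscan kinase panel screen.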

| SMILES | %Inh (ALK) | %Inh (AMPK-alpha1) | %Inh (AMPK-alpha2) | %Inh (ANKK1) | %Inh (ARK5) | %Inh (ASK1) | %Inh (ASK2) | %Inh (AURKA) | %Inh (AURKB) | %Inh (AURKC) |
| --- | --- | --- | --- | --- | --- | --- | --- | --- | --- | --- |
| Cc1nc(N(C)[C@H]2CN(C(=O)CC#N)CC[C@H]2C)c2cc[nH]c2n1 | 0% | 0% | 0% | 0% | 0% | 0% | 0% | 0% | 0% | 0% |
| CN(C)c1cc(-c2ccc3c(N)n[nH]c3c2)nc(N)n1 [GSK2219329] | 0% | 0% | 11% | 10% | 0% | 0% | 0% | 0% | 10% | 9% |
| Nc1ncnc2c1ncn2-c1ccc(Cl)cc1 [AH2635] | 0% | 0% | 0% | 0% | 0% | 0% | 0% | 0% | 0% | 17% |
| COc1cc(Nc2nccc(N3CCC(NC(=O)C4COc5ccccc5O4)C3)n2)cc(OC)c1OC (stereo not drawn) [GSK1379761] | 18% | 11% | 0% | 24% | 2% | 0% | 5% | 51% | 72% | 75% |
| COc1ccc(-c2cc3c(C)nc(N)nc3n([C@H]3CC[C@H](OCCO)CC3)c2=O)cn1 | 0% | 5% | 2% | 0% | 0% | 11% | 0% | 0% | 0% | 7% |
| Cc1cc(Nc2nc(-c3cccc(C)n3)nc3ccccc23)ccn1 [GW872411] | 0% | 0% | 0% | 0% | 9% | 0% | 0% | 3% | 14% | 0% |
| O=c1cc(N2CCOCC2)nc2n(Cc3ccc(F)c(Cl)c3)ccn12 [GSK2297099] | 20% | 0% | 19% | 13% | 14% | 2% | 0% | 0% | 0% | 0% |
| CN1C(=O)C(Nc2cc(Cl)c(O)c(Cl)c2)=C(c2ccc(Cl)cc2)C1=O [SB-404321] | 48% | 0% | 0% | 0% | 0% | 0% | 0% | 0% | 14% | 0% |
| FC(F)(F)c1ccc(-c2ncn(CCCN3CCOCC3)c2-c2ccncc2)cc1 [SB-217780] | 0% | 9% | 4% | 0% | 0% | 0% | 0% | 0% | 0% | 27% |
| COC(=O)c1c(-c2ccccc2)c2cc(Br)ccc2c(=O)n1Cc1ccc(S(C)(=O)=O)cc1 | 52% | 15% | 9% | 0% | 11% | 2% | 0% | 35% | 20% | 0% |
| CCc1ccc(-c2ccc3c(c2)-c2nn(C)cc2S(=O)(=O)N3C)cc1 | 10% | 0% | 9% | 0% | 13% | 0% | 0% | 0% | 6% | 0% |
| Cc1nn2c(=O)cc(N3CCOCC3)nc2n1Cc1cccc(Cl)c1Cl [GSK2342769] | 29% | 0% | 2% | 0% | 20% | 5% | 7% | 0% | 3% | 0% |
| CCC(=O)c1c(-c2ccccc2)c2cc(Cl)ccc2c(=O)n1Cc1ccc(C(=O)O)cc1 | 0% | 0% | 0% | 0% | 6% | 0% | 0% | 0% | 19% | 0% |
| COc1cc(Nc2ccnc3ccc(C(F)(F)F)cc23)cc(OC)c1OC [GW577382] | 22% | 0% | 25% | 12% | 10% | 6% | 19% | 49% | 0% | 7% |
| Nc1n[nH]c2ncc(-c3ccccc3)cc12 [SB-517081] | 38% | 0% | 0% | 28% | 2% | 0% | 0% | 21% | 64% | 27% |
| Nc1ncnc2c1ncn2-c1cccc(F)c1 [SKF-97560] | 43% | 0% | 0% | 17% | 2% | 18% | 35% | 0% | 6% | 0% |
| Nc1nc(N)c2nc(-c3ccccc3)[nH]c2n1 [SKF-12778] | 0% | 17% | 14% | 63% | 73% | 7% | 15% | 3% | 13% | 1% |
| COc1cc2ncn(-c3cc(OCc4ccncc4Br)c(C(N)=O)s3)c2cc1OC [GW854278] | 0% | 7% | 0% | 5% | 0% | 6% | 6% | 0% | 20% | 20% |
